High-throughput results from PubChem BioAssay.
This is a sample that favours compounds with a hit; in the whole collection about 19% have one here.
TDP1 cell noCPT – qHTS for Inhibitors of human tyrosyl-DNA phosphodiesterase 1 (TDP1): qHTS in cells in absence of CPT; Potency, µM (titrated, usually from 46.2 µM), for inactives: top-dose activity change, negative = growth inhibition, most hits filed as inhibitors; 420,000 compounds, 15% hits; DT40 Tdp1-/- hTDP1 cells, no CPT, ATP luminescence, 48 h; also: potency is read from the fitted curve at half-maximal effect; nearly all actives have a fitted effect of over 55% in size
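Compound effects on proliferation are scored in DT40 Tdp1-/-;hTDP1 cells in the absence of CPT. ATP levels (CellTiter-Glo luminescence) are recorded after a ≥48 hr, 37 °C incubation.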
HT1080 IDH1KD tx – qHTS for induction of synthetic lethality in tumor cells producing 2HG: qHTS for the HT-1080-IDH1KD cell line; HT-1080 IDH1 knockdown viability, ATP luminescence, 48 h; Potency, µM (top dose mostly 46.1 µM), inactives show top-dose activity, negative = toxicity, hits mostly cytotoxic; 360,000 compounds, 2% hits;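 also: potency is read from the fitted curve at half-maximal effect; 0% = DMSO wells and -100% = cell-free medium wells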
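Cytotoxicity counter-line: IDH1KD HT-1080, 48 h, CellTiter-Glo. Curves classed by r2, magnitude and activity.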
HT1080NT lethal – qHTS for induction of synthetic lethality in tumor cells producing 2HG: qHTS for the HT-1080-NT fibrosarcoma cell line | HT-1080-NT fibrosarcoma viability, CellTiter-Glo ATP luminescence, 48 h | Potency, µM (top dose mostly 46.1 µM), for inactives: at the top dose activity, negative = less viability, hits mostly cytotoxic | 360,000 compounds, 1.6% hits | AID 686970, 2013;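 also: NT is the 2HG producing partner of a matched IDH1 knockdown line; potency is read from the fitted curve at half-maximal effect; 0% = DMSO-treated cells and -100% = media-only wells without cells; nearly all actives have a fitted effect of over 55% in size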
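A 48-hour cytotoxicity screen used HT-1080-NT cells plated 2 hours before compound delivery. ATP-based CellTiter-Glo luminescence measured viability, normalized to DMSO and no-cell controls.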
IL-1B inflam inh – qHTS for Inhibitors of Inflammasome Signaling: IL-1-beta AlphaLISA Primary Screen; THP-1 LPS/ATP IL-1B secretion, AlphaLISA, 16 h; active compounds read low; activity change, % at 57.5 µM; 360,000 compounds, 4.7% hits; in the data active = activity change below about -50%; inconclusive = mostly about -30% to -49%
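Secreted IL-1B measured by AlphaLISA bead assay after 16 h compound exposure of THP-1 cells; compounds (final up to 57.5 uM) added 1 h before LPS (250 ng/mL) and ATP (1.25 mM) stimulation; lower signal means less secretion.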
DT40 TDP1 CPT – qHTS for Inhibitors of human tyrosyl-DNA phosphodiesterase 1 (TDP1): qHTS in cells in presence of CPT. chicken DT40 Tdp1-/-;hTDP1 cells + 20 nM CPT, ATP luminescence, 48 h. Potency, µM (titrated, usually from 46.2 µM), inactives show at the top dose activity change, negative = growth inhibition, usual class: inhibitors. 420,000 compounds, 12% hits. AID 686979, 2013; also: potency is read from the fitted curve at half-maximal effect; nearly all actives have a fitted effect of over 55% in size
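Chicken DT40 Tdp1-/- cells complemented with human TDP1, 400 cells/well, exposed to compounds plus 20 nM camptothecin for at least 48 h at 37 C; viability read as ATP content by CellTiter-Glo luminescence.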
* marks the source's active call; other numbers are inactive results; ! = not active in a repeat. Unless noted, calls follow the shape of the dose curve; as a rule, active = well fitted curve in the direction sought with a large enough effect; inconclusive = small, poorly fitted or top-dose-only effect, or another doubt; inactive = no such curve, though single readings can be large; an effect the other way counts as inactive or inconclusive. Unless noted, % is scaled to controls: 0 for no effect and ±100 for the full control effect.

Cc1c(-c2ccc(Cl)cc2)[n+](=O)c(-c2ccccc2)cn1[O-] was read as TDP1 cell noCPT inconclusive, HT1080 IDH1KD tx 11%, HT1080NT lethal -1%, IL-1B inflam inh 28 and DT40 TDP1 CPT -8%.
COc1ccc(NC(=S)NC23CC4CC(CC(C4)C2)C3)cc1OC was read as TDP1 cell noCPT inconclusive, HT1080 IDH1KD tx -13%, HT1080NT lethal -4%, IL-1B inflam inh inactive and DT40 TDP1 CPT inconclusive.
For Cc1cccnc1NC(=O)c1c(O)c2ccccc2n(C)c1=O the results were TDP1 cell noCPT 23µM*, HT1080 IDH1KD tx -29%, HT1080NT lethal inconclusive, IL-1B inflam inh 18 and DT40 TDP1 CPT inconclusive.
CCOC(=O)[C@]12CCC=C1N(Cc1ccc(Cl)cc1Cl)C(=O)[C@H](CC(=O)N1CCN(C(=O)c3ccco3)CC1)C2 was read as TDP1 cell noCPT 16µM*, HT1080 IDH1KD tx inconclusive, HT1080NT lethal -13%, IL-1B inflam inh inconclusive and DT40 TDP1 CPT 16µM*.
CCOc1ccc2nc(N3CCN(C(=O)c4ccc(S(=O)(=O)CC)cc4)CC3)sc2c1 was read as TDP1 cell noCPT 18µM* and DT40 TDP1 CPT 18µM*.
For COc1cc(C=CC(=O)OCC=Cc2ccc3c(c2)OCO3)cc(OC)c1OC the results were TDP1 cell noCPT inconclusive, HT1080 IDH1KD tx -2%, HT1080NT lethal 0%, IL-1B inflam inh -9 and DT40 TDP1 CPT inconclusive.
For Cc1cccc(NC(=O)c2cc(-c3ccccn3)nc3ccccc23)c1C the results were TDP1 cell noCPT 13µM*, HT1080 IDH1KD tx -21%, HT1080NT lethal inconclusive, IL-1B inflam inh -27 and DT40 TDP1 CPT 23µM*.
For S=c1[nH]nc(CN2CCCCC2)n1Cc1ccccc1 the results were TDP1 cell noCPT 16µM*, HT1080 IDH1KD tx inconclusive, HT1080NT lethal 22%, IL-1B inflam inh 12 and DT40 TDP1 CPT 15µM*.
Cc1csc(NC(=O)c2ccc(Cl)nc2)n1 was read as TDP1 cell noCPT 6%, HT1080 IDH1KD tx -1%, HT1080NT lethal -9%, IL-1B inflam inh 52 and DT40 TDP1 CPT -15%.
For O=C(c1ccccc1F)N1c2nc(-c3ccco3)nn2C2(CCCCC2)[C@@H]2CCCC[C@@H]21 the results were TDP1 cell noCPT 18µM* and DT40 TDP1 CPT inconclusive.
O=C(CSc1ccnc(=O)[nH]1)NCc1ccc(F)cc1 was read as TDP1 cell noCPT 3% and DT40 TDP1 CPT -1%.
Screening CC(C)c1ccc(-c2noc(SCC(=O)N3CCCCC3C)n2)cc1 (stereo not drawn) returned TDP1 cell noCPT 15µM* and DT40 TDP1 CPT inconclusive.
COc1ccc(Cl)cc1N1C(=O)CN(Cc2cc(OC)c(OC)c(OC)c2)C1=S was read as TDP1 cell noCPT 8.2µM*, HT1080 IDH1KD tx 7%, HT1080NT lethal -2%, IL-1B inflam inh -1 and DT40 TDP1 CPT 15µM*.
`O=C(OCc1cccc(C(F)(F)F)c1)c1cc(S(=O)(=O)N2CCOCC2)ccc1F` gave TDP1 cell noCPT -15%, HT1080 IDH1KD tx -16%, HT1080NT lethal -7%, IL-1B inflam inh -18 and DT40 TDP1 CPT -8%.
`CC1CCCCN1CCCNC(=O)c1sc2ncccc2c1-n1cccc1` (stereo not drawn) gave TDP1 cell noCPT -23% and DT40 TDP1 CPT -24%.
`CCOC(=O)/C(=N/O)C1=NC(C)(C)Cc2cc(C)c(C)cc21` gave TDP1 cell noCPT 0%, HT1080 IDH1KD tx -21%, HT1080NT lethal -17%, IL-1B inflam inh -72* and DT40 TDP1 CPT 12%.
Screening CCOC(=O)c1cc(-c2ccccc2)n(CCCC(=O)Nc2cccc(C)c2C)c1C returned TDP1 cell noCPT inconclusive and DT40 TDP1 CPT 16µM*.
Screening CCOc1ccc(NC(=S)NN(C)C(=S)Nc2ccc(OCC)cc2)cc1 returned TDP1 cell noCPT inconclusive, HT1080 IDH1KD tx 11%, HT1080NT lethal 0%, IL-1B inflam inh 0 and DT40 TDP1 CPT inconclusive.
For COc1ccccc1N1CCN(C[C@@H](C(=O)NC(C)(C)C)c2ccccc2)CC1 the results were TDP1 cell noCPT inconclusive and DT40 TDP1 CPT -35%.
CCCCCC1C(C(=O)OCC)C(=O)NC1(C(=O)OCC)C(=O)OCC (stereo not drawn) was read as TDP1 cell noCPT inconclusive, HT1080 IDH1KD tx -1%, HT1080NT lethal -3%, IL-1B inflam inh 27 and DT40 TDP1 CPT -26%.
For C#CCOCCOCCOCCNc1nc(N2CCN(C(=O)[C@H](C)n3cc(CCCN=C(N)N)nn3)CC2)nc(N2CCN(C(=O)[C@H](C)n3cc(CCCN=C(N)N)nn3)CC2)n1 the results were TDP1 cell noCPT -6%, HT1080 IDH1KD tx 5%, HT1080NT lethal 15%, IL-1B inflam inh 18 and DT40 TDP1 CPT 14%.
COc1ccccc1CNS(=O)(=O)c1ccc(-c2cnc(C3CC3)o2)cc1 was read as TDP1 cell noCPT 0.58µM*, HT1080 IDH1KD tx inconclusive, HT1080NT lethal 4.6µM*, IL-1B inflam inh 29 and DT40 TDP1 CPT 0.92µM*!.
O=C(Nc1ccc(F)c(Cl)c1)c1cc(C2CCCCN2C(=O)c2ccc(Cl)cc2)on1 (stereo not drawn) was read as TDP1 cell noCPT 21µM*, HT1080 IDH1KD tx 10%, HT1080NT lethal -12%, IL-1B inflam inh inconclusive and DT40 TDP1 CPT 21µM*.
`CC1CCCCN1CCNC(=O)c1ccc2c(=O)n(Cc3ccc(Cl)cc3)c(=S)[nH]c2c1` (stereo not drawn) gave TDP1 cell noCPT inconclusive, HT1080 IDH1KD tx 23µM*, HT1080NT lethal 21µM*, IL-1B inflam inh -97* and DT40 TDP1 CPT inconclusive.
`CCN(CC)C(=O)c1cccc(-c2csc(C(C)(O)c3ccc(OC)cc3)n2)c1` (stereo not drawn) gave TDP1 cell noCPT 4.6µM*, HT1080 IDH1KD tx inconclusive, HT1080NT lethal 5.8µM*, IL-1B inflam inh 4 and DT40 TDP1 CPT 5.8µM*.
Screening COc1ccc(CNC(=O)C2Cc3c(-c4cccc(C(C)=O)c4)ccnc3O2)cc1OC (stereo not drawn) returned TDP1 cell noCPT inconclusive, HT1080 IDH1KD tx inconclusive, HT1080NT lethal -28%, IL-1B inflam inh 51 and DT40 TDP1 CPT inconclusive.
`CSc1cccc(NC(=O)c2cc3c(COC(C)=O)cnc(C)c3oc2=O)c1` gave TDP1 cell noCPT -11% and DT40 TDP1 CPT -8%.
CCOc1ccc(-c2cnc(NCc3cccc4ccccc34)n2CCOC)cc1 was read as TDP1 cell noCPT 4.6µM*, HT1080 IDH1KD tx inconclusive, HT1080NT lethal inconclusive, IL-1B inflam inh -95* and DT40 TDP1 CPT inconclusive.
